PubChem BioAssay (Tox21)
Results filed as inconclusive are left out. Activity calls are given as the source filed them. Unless noted, calls follow the shape of the dose curve; as a rule, active = well fitted curve in the direction sought with a large enough effect in the repeat runs; inconclusive = weak or mixed curves; inactive = flat fitted curve, though single readings scatter. Positions of bridges follow the written chain, without caps; N, C: chain ends. Residues, ends and D or L forms follow the SMILES beside them.

Experiments:
[1] = qHTS assay to test for compound auto fluorescence at 535 nm (green) in HEK293 cells (AID 720680); settings: green autofluorescence 485/535 nm; series mostly up to 46 µM
[2] = qHTS assay to test for compound auto fluorescence at 460 nm (blue) in HEK293 cell free culture (AID 720681); settings: cell-free medium, autofluorescence 405/460 nm (blue); series mostly up to 46 µM
Procedure, shortened: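 Blue fluorescence (Ex 405/Em 460 nm, triamterene-equivalent) was read immediately after pin transfer of compound or DMSO into medium (DMEM, 10% FBS) without cells.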

[3] = qHTS assay to test for compound auto fluorescence at 535 nm (green) in HEK293 cell free culture (AID 720682); settings: cell-free medium, green autofluorescence 485/535 nm; series mostly up to 46 µM
Procedure, shortened: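 DMEM + 10% FBS, cell-free; cpd or DMSO pinned in; Ex485/Em535 read; output as fluorescein-equivalent signal.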

[4] = qHTS assay to test for compound auto fluorescence at 590 nm (red) in HEK293 cell free culture (AID 720683); settings: cell-free medium autofluorescence, Ex540/Em590 red; series mostly up to 46 µM
Procedure, shortened: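 Red-channel autofluorescence of compounds in culture medium (DMEM, 10% FBS), no cells, measured at 540/590 nm. Rose Bengal sodium is the reference fluorophore for equivalence.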

[5] = qHTS assay to test for compound auto fluorescence at 590 nm (red) in HepG2 cell free culture (AID 720684); settings: cell-free medium autofluorescence, red 540/590 nm; series mostly up to 46 µM
Procedure, shortened: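 Plate contents were MEM with 10% FBS plus test compound or DMSO, no cells. Fluorescence was recorded with 540 nm excitation and 590 nm emission.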

[6] = qHTS assay to test for compound auto fluorescence at 460 nm (blue) in HepG2 cell free culture (AID 720685); settings: Cell-free culture medium, blue autofluorescence 405/460 nm; series mostly up to 46 µM
Procedure, shortened: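 Compound (23 nL) or DMSO pinned into cell-free MEM with 10% FBS; blue fluorescence read at 405/460 nm excitation/emission, expressed as auto-fluorescence equivalency to triamterene.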

[7] = qHTS assay to test for compound auto fluorescence at 535 nm (green) in HepG2 cell free culture (AID 720686); settings: Cell-free medium, green autofluorescence 485/535 nm; series mostly up to 46 µM
[8] = qHTS assay to test for compound auto fluorescence at 460 nm (blue) in HepG2 cells (AID 720687); settings: autofluorescence 405/460 nm, 1 h; series mostly up to 46 µM
Procedure, shortened: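 Blue-channel autofluorescence (Ex/Em 405/460 nm, triamterene-equivalent) was measured after 1 hr compound exposure at 37 C, 5% CO2. Cells were HepG2, plated overnight at 37 C in MEM plus 10% FBS.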

[9] = target: Glucocorticoid receptor (Homo sapiens) (UniProt P04150); assay: qHTS assay to identify small molecule agonists of the glucocorticoid receptor (GR) signaling pathway (AID 720691; active = well fitted activation curve with a large enough effect in the signal ratio in the repeat runs, not every such curve was filed as active; the % refers to the signal ratio); settings: GR-bla HeLa, beta-lactamase reporter ratio, 18 h; activation: at 62.4 µM (top of the series)
Procedure, shortened: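 Reporter read-out: fluorescence intensity following 2 h room-temperature LiveBLAzer B/G FRET substrate loading. Prior step: GR-bla HeLa cells held 4 h, then treated 18 h at 37 C.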

[10] = target: Glucocorticoid receptor (Homo sapiens) (UniProt P04150); assay: qHTS assay to identify small molecule antagonists of the glucocorticoid receptor (GR) signaling pathway (AID 720692; active = well fitted inhibition curve with a large enough effect in the signal ratio in the repeat runs, not every such curve was filed as active; the % refers to the signal ratio; also: potency is read from the fitted curve at half-maximal effect); settings: GR-bla HeLa, beta-lactamase FRET ratio, dexamethasone-stimulated, 18 h; series mostly up to 58.5 µM
Procedure, shortened: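 Dexamethasone (5 nM final) stimulated a stably integrated GRE-beta-lactamase reporter in HeLa cells during 18 h co-incubation with compounds; signal was quantified as fluorescence intensity of B/G FRET substrate after 2 h.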

Measured: Potency

Glucocorticoid receptor (Homo sapiens), sequence (P04150 whole entry, looked up): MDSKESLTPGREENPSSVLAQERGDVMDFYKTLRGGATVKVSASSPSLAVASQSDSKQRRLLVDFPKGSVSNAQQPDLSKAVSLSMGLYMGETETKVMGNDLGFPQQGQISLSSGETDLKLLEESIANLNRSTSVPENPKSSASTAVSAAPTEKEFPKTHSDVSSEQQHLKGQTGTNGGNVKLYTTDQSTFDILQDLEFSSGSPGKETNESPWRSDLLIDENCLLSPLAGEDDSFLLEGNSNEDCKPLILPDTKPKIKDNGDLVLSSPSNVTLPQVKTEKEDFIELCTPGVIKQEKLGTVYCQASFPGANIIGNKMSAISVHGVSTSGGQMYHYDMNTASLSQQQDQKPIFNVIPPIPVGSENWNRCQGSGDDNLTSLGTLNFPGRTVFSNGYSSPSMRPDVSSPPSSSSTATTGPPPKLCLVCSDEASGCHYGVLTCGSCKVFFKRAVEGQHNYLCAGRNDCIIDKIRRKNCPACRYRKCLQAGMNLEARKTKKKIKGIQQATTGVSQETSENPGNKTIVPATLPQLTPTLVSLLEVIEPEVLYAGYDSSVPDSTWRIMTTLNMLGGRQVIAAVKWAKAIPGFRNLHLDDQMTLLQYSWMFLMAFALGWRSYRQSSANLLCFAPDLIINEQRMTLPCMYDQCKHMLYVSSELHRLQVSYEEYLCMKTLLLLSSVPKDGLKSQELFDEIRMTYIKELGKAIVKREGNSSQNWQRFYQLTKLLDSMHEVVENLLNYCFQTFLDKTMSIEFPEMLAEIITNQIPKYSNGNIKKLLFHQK

CN1CC(O)c2cc(N=NC(N)=O)c(O)cc21 (stereo unspecified)
inactive: all assays above

CCCCCCCCCCCCCCCCCC(=O)OC[C@@H](O)[C@H]1OC[C@H](O)[C@H]1O
inactive: all assays above

NCCCC[C@H](NC(=O)[C@@H]1CCCN1C(=O)[C@@H]1CSSC[C@H](NC(=O)CNC(=O)CNC(=O)CN)C(=O)N[C@@H](Cc2ccc(O)cc2)C(=O)N[C@@H](Cc2ccccc2)C(=O)N[C@@H](CCC(N)=O)C(=O)N[C@@H](CC(N)=O)C(=O)N1)C(=O)NCC(N)=O (H-GGGCYFQNCPKG-NH2; disulfide 4-9)
inactive: all assays above

CCC(=O)NS(=O)(=O)c1ccc(-c2c(-c3ccccc3)noc2C)cc1
inactive: all assays above

NCCCNCCCCNC(=O)C(O)NC(=O)CCCCCCN=C(N)N (stereo unspecified)
inactive: all assays above

CO/N=C(\C(=O)N[C@@H]1C(=O)N2C(C(=O)O)=C(CSC(=O)c3ccco3)CS[C@H]12)c1csc(N)n1
inactive: all assays above

CC#CCC(C)[C@H](O)/C=C/[C@@H]1[C@H]2C/C(=C/CCCC(=O)O)C[C@H]2C[C@H]1O (stereo partly specified)
inactive: all assays above

COc1ccc2cc([C@H](C)CO)ccc2c1
inactive: all assays above

OC[C@H]1O[C@@H](O[C@H]2[C@H](O)[C@@H](O)[C@H](O)O[C@@H]2CO)[C@H](O)[C@@H](O)[C@@H]1O
inactive: all assays above

CC(O)[C@@H]1NC(=O)[C@H](CCCCN)NC(=O)[C@@H](Cc2c[nH]c3ccccc23)NC(=O)[C@H](Cc2ccccc2)NC(=O)[C@@H](NC(=O)[C@H](N)Cc2ccccc2)CSSC[C@@H](C(=O)N[C@H](CO)[C@@H](C)O)NC1=O (stereo partly specified)
inactive: all assays above

O=C(Nc1ccc(/C=C/c2ccc(NC(=O)c3cc(S(=O)(=O)O)c4cccnc4c3O)cc2S(=O)(=O)O)c(S(=O)(=O)O)c1)c1cc(S(=O)(=O)O)c2cccnc2c1O
inactive: all assays above

Cc1cccc(C)c1Nc1ncccc1C(=O)O
inactive: all assays above

C=CCSSSCC=C
inactive: all assays above

O=C(O)C1=C(CSc2nnnn2CS(=O)(=O)O)CS[C@@H]2[C@H](NC(=O)[C@H](O)c3ccccc3)C(=O)N12
inactive: all assays above

Nc1nc(=O)n([C@@H]2CS[C@H](CO)O2)cc1F
inactive: all assays above

CC(=O)c1ccc2c(c1)N(CCCN1CCN(CCO)CC1)c1ccccc1S2
inactive: all assays above

CCCCCCCN(CC)CCCC(O)c1ccc(NS(C)(=O)=O)cc1 (stereo unspecified)
inactive: all assays above

CCOC(=O)COc1ccc2c(C)c(CCN(CC)CC)c(=O)oc2c1
inactive: all assays above

COc1ccc(C2(C#N)CCC(C(=O)O)CC2)cc1OC1CCCC1 (stereo unspecified)
inactive: all assays above

CS(=O)(=O)OCCCNCCCOS(C)(=O)=O
inactive: all assays above

Cc1cc(Nc2ccccc2C(=O)O)ccc1Cl
inactive: all assays above

COC(=O)CCC(=O)CN
inactive: all assays above

O=[N+]([O-])c1c(Cl)cccc1-c1c[nH]cc1Cl
active: [10] 21.3 µM
inactive: all other assays above

CN(CC(=O)N1CCOCC1)Cc1c(Cl)cccc1NC(=O)c1ccccc1
inactive: all assays above

C#C[C@]1(O)CC[C@H]2[C@@H]3CCC4=CC(=O)CC[C@@H]4[C@H]3C(=C)C[C@@]21CC
active: [10] 0.379 µM
inactive: all other assays above

CN(C)CC/C=C1/c2ccccc2CSc2ccccc21
inactive: all assays above

COc1ccc(C(=O)Nc2ccccc2CCC2CCCCN2C)cc1 (stereo unspecified)
inactive: all assays above

CCCCCCCCCCCCOCCCN
inactive: all assays above

CC1(C)S[C@@H]2[C@H](NC(=O)Cc3ccccc3)C(=O)N2[C@H]1C(=O)O
inactive: all assays above

CN(C)C(=O)CCSC(SCCC(=O)O)c1cccc(/C=C/c2ccc3ccc(Cl)cc3n2)c1 (stereo unspecified)
active: [10] 8.49 µM
inactive: all other assays above

O=C(O)[C@H](CC(=O)N1C[C@H]2CCCC[C@H]2C1)Cc1ccccc1
inactive: all assays above

O.O=C([O-])CC([S-])C(=O)[O-].[Au+].[Na+].[Na+] (stereo unspecified)
inactive: all assays above

C[C@@](Cc1ccc(O)c(O)c1)(NN)C(=O)O
inactive: all assays above

NCCCC[C@H](N)C(=O)O
not listed: [9]
inactive: all other assays above

CC(C)CN(C[C@@H](OP(=O)(O)O)[C@H](Cc1ccccc1)NC(=O)O[C@H]1CCOC1)S(=O)(=O)c1ccc(N)cc1
inactive: all assays above

CC1CCC(NC(=O)N(CCCl)N=O)CC1 (stereo unspecified)
not listed: [9]
inactive: all other assays above

CC(C)(CO)[C@@H](O)C(=O)NCCCC(=O)O
inactive: all assays above

NCc1ccccc1CC(=O)N[C@@H]1C(=O)N2C(C(=O)O)=C(CSc3nnnn3CC(=O)O)CS[C@H]12
not listed: [9]
inactive: all other assays above

O=P(O)(O)C(Sc1ccc(Cl)cc1)P(=O)(O)O
not listed: [9]
inactive: all other assays above

Cc1c(O)cc2c(c1C)O[C@](C)(CCC[C@H](C)CCC[C@H](C)CCCC(C)C)CC2
inactive: all assays above

CCCC1C(=O)N2C(N(C)C)=Nc3ccc(C)cc3N2C1=O (stereo unspecified)
inactive: all assays above

COc1ccc(CCNCC(O)COc2cccc(C)c2)cc1OC (stereo unspecified)
inactive: all assays above
